Results taken from the supplement of paper PMC11732987, “Enantioselective OTUD7B fragment discovery through chemoproteomics screening and high-throughput optimisation” (Communications Chemistry, 2025).

Legend:
Experiment in all cases: log2 ratio of Biotin-Ahx-Ub-VS probe labelling (fragment/DMSO); higher = less target engagement (more negative = stronger competition), active = hit call of the paper (q ≤ 0.05, log2 ratio ≤ -1)
Details in all cases: compound concentration: 200 uM; treatment time: 3 h
[1] = molecular target: USP34 (UniProt Q70CQ2)
Summary of the method: (§1)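 Using Biotin-Ahx-Ub-VS at 0.5 µM final for 1 h, DUBs were labelled in HEK293T lysate (495 µg per sample) that had first been treated in triplicate with fragment at 200 µM or vehicle for 3 h. NeutrAvidin enrichment, LysC and trypsin digestion and diaPASEF LC-MS/MS followed. Spectronaut label-free quantities were global-median-normalised. Values are average log2 fragment/vehicle ratios by unpaired t-test, using proteins with ≥2 unique peptides.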

[2] = molecular target: T1, USP36 (UniProt Q9P275)
T1 sequence (whole entry): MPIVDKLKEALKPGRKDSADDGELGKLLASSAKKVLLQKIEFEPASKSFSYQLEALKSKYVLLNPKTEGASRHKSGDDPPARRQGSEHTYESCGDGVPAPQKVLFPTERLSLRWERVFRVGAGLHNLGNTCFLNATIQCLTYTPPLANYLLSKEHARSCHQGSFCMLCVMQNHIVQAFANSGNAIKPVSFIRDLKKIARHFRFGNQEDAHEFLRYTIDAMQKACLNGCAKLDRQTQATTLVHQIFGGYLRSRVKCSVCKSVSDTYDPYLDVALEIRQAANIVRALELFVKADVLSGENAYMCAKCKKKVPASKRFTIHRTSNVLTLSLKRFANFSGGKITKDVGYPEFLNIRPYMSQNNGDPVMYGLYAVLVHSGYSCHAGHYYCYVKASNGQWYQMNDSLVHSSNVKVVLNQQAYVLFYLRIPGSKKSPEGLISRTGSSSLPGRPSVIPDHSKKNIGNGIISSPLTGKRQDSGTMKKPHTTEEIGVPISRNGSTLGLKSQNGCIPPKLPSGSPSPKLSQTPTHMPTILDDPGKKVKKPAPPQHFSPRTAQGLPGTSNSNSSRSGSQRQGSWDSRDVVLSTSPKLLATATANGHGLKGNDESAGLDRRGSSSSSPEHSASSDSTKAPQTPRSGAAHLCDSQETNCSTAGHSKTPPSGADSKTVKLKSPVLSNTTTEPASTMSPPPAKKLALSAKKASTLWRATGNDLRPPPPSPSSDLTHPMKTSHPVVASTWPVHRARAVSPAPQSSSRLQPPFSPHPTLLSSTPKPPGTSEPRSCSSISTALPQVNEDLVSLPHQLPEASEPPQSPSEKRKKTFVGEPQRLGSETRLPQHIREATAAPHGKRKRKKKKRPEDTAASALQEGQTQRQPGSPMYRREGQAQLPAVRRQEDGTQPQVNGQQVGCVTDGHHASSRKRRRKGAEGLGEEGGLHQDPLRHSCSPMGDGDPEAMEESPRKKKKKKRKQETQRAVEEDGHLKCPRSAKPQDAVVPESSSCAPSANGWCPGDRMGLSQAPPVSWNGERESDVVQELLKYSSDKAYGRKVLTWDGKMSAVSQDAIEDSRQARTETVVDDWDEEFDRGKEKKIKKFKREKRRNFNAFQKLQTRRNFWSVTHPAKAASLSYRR
Summary of the method: as §1

[3] = molecular target: T2, USP38 (UniProt Q8NB14)
T2 sequence (whole entry): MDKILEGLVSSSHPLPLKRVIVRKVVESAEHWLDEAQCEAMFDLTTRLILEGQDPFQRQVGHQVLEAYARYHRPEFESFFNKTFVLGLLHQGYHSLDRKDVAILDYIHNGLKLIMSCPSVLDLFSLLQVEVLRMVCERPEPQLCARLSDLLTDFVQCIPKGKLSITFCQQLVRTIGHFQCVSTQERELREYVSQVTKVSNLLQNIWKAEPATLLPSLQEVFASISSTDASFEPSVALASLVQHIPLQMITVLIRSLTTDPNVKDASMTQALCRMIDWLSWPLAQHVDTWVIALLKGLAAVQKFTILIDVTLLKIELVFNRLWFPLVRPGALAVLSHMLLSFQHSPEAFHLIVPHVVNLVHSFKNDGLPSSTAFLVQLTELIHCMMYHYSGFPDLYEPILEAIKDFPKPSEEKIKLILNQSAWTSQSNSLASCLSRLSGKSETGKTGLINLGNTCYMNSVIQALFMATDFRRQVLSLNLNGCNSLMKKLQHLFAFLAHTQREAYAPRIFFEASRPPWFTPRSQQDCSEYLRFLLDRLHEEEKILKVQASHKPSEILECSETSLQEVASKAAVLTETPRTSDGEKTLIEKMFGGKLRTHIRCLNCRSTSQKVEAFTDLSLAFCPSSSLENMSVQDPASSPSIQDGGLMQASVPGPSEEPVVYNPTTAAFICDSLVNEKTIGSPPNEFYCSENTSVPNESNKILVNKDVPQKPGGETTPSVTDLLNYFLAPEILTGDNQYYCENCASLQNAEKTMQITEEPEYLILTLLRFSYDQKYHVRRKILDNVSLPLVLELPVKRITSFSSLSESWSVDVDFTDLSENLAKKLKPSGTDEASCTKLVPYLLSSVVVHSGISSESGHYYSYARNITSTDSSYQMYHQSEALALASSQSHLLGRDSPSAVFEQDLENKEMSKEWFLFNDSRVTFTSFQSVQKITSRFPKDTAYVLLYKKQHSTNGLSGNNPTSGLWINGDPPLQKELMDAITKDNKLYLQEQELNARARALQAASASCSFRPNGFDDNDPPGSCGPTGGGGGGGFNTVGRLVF
Summary of the method: as §1

[4] = molecular target: T3, USP39 (UniProt Q53GS9)
T3 sequence (whole entry): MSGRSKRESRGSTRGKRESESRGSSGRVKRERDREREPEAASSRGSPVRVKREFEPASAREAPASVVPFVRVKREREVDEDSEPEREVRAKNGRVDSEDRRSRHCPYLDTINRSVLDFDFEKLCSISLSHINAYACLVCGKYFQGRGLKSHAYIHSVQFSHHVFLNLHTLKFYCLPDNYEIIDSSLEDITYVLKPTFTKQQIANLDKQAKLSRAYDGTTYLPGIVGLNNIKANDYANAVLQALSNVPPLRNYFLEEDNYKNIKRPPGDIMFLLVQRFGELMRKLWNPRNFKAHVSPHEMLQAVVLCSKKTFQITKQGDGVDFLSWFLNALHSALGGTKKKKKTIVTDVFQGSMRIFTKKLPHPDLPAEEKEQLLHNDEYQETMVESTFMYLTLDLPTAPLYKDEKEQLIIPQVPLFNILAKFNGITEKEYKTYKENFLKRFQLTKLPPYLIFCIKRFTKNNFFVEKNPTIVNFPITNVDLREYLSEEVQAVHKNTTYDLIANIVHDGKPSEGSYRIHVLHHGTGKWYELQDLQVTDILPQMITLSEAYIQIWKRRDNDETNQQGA
Summary of the method: as §1

[5] = molecular target: T4, USP4 (UniProt Q13107)
T4 sequence (whole entry): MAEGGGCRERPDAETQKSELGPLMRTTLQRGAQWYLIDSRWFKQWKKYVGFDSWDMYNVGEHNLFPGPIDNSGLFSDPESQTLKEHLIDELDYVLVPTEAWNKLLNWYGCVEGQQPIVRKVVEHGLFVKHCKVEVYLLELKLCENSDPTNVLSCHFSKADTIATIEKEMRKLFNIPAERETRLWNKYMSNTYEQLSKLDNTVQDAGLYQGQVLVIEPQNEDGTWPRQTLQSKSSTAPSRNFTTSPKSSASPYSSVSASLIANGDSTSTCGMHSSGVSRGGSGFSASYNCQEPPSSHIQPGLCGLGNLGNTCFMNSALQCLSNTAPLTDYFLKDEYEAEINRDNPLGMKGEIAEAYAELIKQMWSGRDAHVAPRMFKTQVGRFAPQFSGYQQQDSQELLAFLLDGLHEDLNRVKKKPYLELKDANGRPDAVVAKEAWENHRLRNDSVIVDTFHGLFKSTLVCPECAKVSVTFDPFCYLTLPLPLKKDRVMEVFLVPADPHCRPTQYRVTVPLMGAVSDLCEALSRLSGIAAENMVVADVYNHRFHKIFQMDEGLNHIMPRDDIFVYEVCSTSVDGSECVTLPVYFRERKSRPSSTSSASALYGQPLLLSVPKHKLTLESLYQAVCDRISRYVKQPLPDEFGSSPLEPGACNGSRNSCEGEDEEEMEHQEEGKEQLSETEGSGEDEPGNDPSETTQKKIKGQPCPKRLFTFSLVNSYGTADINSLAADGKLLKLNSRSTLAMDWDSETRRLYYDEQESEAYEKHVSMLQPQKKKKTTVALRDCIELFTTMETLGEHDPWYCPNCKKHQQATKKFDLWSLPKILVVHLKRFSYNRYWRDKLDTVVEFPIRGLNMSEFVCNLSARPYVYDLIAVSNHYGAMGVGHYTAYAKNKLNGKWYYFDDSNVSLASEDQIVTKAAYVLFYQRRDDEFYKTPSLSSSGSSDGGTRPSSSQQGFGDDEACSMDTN
Summary of the method: as §1

Measured: log2 ratio of Biotin-Ahx-Ub-VS probe labelling

USP34, sequence (Q70CQ2 whole entry, the tested form may be a part): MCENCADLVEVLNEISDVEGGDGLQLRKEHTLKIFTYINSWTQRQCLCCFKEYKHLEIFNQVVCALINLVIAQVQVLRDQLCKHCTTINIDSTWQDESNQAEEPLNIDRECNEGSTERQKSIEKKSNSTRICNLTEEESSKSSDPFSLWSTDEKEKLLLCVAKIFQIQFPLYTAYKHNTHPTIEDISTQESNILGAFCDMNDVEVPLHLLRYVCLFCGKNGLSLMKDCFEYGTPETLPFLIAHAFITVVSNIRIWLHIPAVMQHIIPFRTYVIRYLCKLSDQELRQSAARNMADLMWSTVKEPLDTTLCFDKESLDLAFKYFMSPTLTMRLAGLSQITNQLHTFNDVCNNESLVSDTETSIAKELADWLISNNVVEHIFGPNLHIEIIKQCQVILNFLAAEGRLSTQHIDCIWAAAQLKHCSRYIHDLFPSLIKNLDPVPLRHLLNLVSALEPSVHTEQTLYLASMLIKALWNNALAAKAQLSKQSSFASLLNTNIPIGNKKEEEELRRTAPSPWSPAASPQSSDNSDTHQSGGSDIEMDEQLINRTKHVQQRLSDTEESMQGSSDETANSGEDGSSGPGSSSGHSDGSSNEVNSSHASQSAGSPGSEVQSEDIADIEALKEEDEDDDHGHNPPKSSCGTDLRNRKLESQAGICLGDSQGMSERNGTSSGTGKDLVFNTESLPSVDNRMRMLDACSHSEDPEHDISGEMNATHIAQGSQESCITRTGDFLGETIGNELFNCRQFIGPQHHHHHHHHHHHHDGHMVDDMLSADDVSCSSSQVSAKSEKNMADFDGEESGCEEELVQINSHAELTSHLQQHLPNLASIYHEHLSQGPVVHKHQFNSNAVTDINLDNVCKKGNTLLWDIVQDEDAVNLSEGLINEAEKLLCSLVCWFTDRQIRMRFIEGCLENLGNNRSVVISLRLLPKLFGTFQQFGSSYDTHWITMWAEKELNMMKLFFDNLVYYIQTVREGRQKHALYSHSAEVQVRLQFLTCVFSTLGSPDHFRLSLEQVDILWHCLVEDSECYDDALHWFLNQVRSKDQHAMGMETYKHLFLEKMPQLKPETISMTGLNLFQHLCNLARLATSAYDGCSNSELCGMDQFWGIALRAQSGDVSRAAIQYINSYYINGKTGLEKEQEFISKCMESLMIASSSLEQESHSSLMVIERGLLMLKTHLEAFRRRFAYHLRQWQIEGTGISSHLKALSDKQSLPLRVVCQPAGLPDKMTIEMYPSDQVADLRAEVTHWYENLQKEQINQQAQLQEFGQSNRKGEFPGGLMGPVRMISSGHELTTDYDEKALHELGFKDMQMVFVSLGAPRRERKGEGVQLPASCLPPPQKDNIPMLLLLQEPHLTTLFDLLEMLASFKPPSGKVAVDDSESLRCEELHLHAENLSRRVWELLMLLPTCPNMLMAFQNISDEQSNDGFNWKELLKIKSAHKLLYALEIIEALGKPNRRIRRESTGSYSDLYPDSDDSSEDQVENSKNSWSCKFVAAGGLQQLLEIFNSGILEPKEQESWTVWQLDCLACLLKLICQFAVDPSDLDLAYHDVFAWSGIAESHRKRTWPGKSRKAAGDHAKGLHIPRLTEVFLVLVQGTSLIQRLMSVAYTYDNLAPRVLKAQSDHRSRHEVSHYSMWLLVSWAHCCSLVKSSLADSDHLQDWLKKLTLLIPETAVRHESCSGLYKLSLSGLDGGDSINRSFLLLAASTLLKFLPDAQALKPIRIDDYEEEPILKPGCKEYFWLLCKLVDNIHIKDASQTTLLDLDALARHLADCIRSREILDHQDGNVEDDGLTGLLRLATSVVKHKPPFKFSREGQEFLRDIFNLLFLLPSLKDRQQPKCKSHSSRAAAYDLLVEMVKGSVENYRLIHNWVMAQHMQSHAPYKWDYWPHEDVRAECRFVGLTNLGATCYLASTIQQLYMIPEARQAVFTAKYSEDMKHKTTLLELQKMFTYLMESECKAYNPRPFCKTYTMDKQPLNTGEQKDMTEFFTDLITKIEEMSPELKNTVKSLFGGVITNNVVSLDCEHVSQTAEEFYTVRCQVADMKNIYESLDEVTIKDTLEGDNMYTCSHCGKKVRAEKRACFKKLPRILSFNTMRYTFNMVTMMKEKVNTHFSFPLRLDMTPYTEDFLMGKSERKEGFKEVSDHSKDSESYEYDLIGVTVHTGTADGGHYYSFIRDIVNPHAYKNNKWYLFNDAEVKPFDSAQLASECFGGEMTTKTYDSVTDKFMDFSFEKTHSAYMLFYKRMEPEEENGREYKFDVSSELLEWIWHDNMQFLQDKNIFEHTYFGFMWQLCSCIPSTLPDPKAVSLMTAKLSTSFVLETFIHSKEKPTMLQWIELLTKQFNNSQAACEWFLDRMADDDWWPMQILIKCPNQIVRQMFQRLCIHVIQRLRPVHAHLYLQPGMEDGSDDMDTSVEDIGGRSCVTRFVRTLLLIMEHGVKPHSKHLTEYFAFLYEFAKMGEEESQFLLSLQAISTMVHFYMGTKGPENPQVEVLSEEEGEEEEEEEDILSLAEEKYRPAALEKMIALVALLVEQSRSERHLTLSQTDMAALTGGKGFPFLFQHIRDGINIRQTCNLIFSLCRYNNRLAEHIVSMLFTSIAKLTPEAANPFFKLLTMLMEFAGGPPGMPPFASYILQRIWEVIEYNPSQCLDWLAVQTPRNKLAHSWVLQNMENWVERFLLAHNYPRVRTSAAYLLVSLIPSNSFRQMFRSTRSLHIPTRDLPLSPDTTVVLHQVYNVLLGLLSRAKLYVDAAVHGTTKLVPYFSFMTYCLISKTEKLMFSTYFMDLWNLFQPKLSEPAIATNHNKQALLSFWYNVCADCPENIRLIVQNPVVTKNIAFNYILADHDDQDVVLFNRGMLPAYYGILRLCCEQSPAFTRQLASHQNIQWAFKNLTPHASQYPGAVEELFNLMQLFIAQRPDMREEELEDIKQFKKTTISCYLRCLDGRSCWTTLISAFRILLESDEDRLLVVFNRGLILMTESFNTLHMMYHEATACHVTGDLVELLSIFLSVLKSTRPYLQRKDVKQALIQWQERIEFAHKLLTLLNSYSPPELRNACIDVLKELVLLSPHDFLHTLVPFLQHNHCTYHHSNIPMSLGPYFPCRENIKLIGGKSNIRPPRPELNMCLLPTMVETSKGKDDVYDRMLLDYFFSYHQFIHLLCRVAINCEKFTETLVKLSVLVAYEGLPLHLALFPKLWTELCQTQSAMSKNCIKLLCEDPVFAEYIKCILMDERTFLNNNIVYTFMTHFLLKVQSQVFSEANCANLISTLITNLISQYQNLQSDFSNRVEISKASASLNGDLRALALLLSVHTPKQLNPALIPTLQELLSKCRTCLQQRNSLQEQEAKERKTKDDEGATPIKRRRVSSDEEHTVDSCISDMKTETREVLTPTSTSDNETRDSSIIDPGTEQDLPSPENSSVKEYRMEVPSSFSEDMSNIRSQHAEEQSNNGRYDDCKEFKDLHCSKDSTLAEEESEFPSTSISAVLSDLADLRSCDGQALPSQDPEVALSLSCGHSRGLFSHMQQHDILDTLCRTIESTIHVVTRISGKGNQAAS

Cc1cc(Cl)ccc1NC(=O)CCl
inactive: [1] -0.254 | [2] -0.182 | [3] -0.0702 | [4] 0.072 | [5] -0.0162
